# Data reported in PubChem BioAssay.
# Calls of active or inactive are those of the source. How the calls were made is not given here.
# Target: Pantothenate synthetase (Mycobacterium tuberculosis (strain ATCC 25618 / H37Rv)) (UniProt P9WIL5)
# Assay: Coupled enzyme confirmation of inhibitors against recombinant Mtb PanC (AID 375);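 further: 0% = full reaction with vehicle and 100% = no enzyme background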
# Conditions: coupled enzyme assay; at 10 µM, stronger effect = higher value
# Chain of Pantothenate synthetase (Mycobacterium tuberculosis (strain ATCC 25618 / H37Rv)) (P9WIL5 whole entry, looked up): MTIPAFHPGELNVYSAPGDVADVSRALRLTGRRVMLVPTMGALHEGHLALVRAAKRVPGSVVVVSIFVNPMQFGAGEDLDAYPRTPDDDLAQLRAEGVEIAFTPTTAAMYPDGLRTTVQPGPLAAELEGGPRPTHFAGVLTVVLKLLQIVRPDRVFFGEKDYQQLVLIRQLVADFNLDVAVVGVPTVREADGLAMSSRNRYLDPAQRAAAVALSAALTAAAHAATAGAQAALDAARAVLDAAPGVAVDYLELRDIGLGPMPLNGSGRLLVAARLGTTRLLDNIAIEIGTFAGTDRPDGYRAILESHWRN
row,Compound,inhibition
1,CCc1ccccc1NC(=O)CSC1=C(C#N)C(c2ccc(O)c(OC)c2)C2=C(CCCC2=O)N1 (stereo not given),6% (inactive)
2,COc1cccc(N2CCN(C(=O)C3C4C=CC5(CN(Cc6ccccc6Cl)C(=O)C35)O4)CC2)c1 (stereo not given),0% (inactive)
3,CC(OC(=O)CNC(=O)C12CC3CC(CC(C3)C1)C2)C(=O)Nc1ccc(N2CCOCC2)cc1 (stereo not given),0% (inactive)
4,Cc1c(C(=O)NCCC2=CCCCC2)oc2ccc(S(=O)(=O)N3CCC4(CC3)OCCO4)cc12,0% (inactive)
5,Cc1ccc(S(=O)(=O)Nc2nc3ccccc3nc2NCc2ccco2)cc1,3% (inactive)
6,Cc1ccc(SCCNS(=O)(=O)c2ccc(F)cc2)cc1,1% (inactive)
7,O=C(Nc1sccc1C(=O)NCc1ccco1)c1cccnc1,5% (inactive)
8,CC(C)OP(=O)(c1ccc(N(C)C)cc1)C(O)c1ccccc1F (stereo not given),0% (inactive)
9,CCOC(=O)N1CCN(Cc2ccccc2F)CC1,19% (inactive)
10,COc1cc(NC(=O)C(C)Oc2ccccc2)c(C(=O)O)cc1OC (stereo not given),0% (inactive)
11,Cc1csc(NC(=O)CCn2c(=O)oc3ccccc32)n1,1% (inactive)
12,CCOc1ccc(C2/C(=C(/O)c3ccc(OC)cc3)C(=O)C(=O)N2c2cc(C)on2)cc1OC (stereo not given),0% (inactive)
13,CC1(C)OC(=O)C(=CNc2ccccc2F)C(=O)O1,0% (inactive)
14,COc1cc2nc(N3CCN(C(=O)C4CCCO4)CC3)nc(N)c2cc1OC (stereo not given),0% (inactive)
15,COc1cc(C(=O)N2c3ccccc3CC2C)cc(OC)c1OC (stereo not given),0% (inactive)
16,CS(=O)(=O)N1CCCC(C(=O)N2CCOCC2)C1 (stereo not given),6% (inactive)
17,COc1cccc(C=Nc2ccc3c(c2)OCCO3)c1O,3% (inactive)
18,Cc1ccc(S(=O)(=O)Cc2ccc(C(=O)NCc3ccc4c(c3)OCO4)o2)cc1,0% (inactive)
19,CCCc1[nH]nc2c1C(c1cccc(OC(=O)c3ccco3)c1)C(C#N)=C(N)O2 (stereo not given),1% (inactive)
20,O=C(c1ccc(Cl)cc1)N1CCCOC1,4% (inactive)

row,Compound,inhibition
1,COC(=O)Cc1c(C)nc2nc(-c3ccccc3)[nH]n2c1=O,0% (inactive)
2,CC1CCN(C(=O)CSc2nnc(-c3cccnc3)n2C2CCCCC2)CC1,0% (inactive)
3,CCN(CC)C(=O)C1=C(C)NC(=O)NC1c1c(F)cccc1Cl (stereo not given),0% (inactive)
4,COc1ccc(S(=O)(=O)Cc2ccc(C(=O)N3CCOCC3)o2)cc1,7% (inactive)
5,CCC(=O)Nc1nn(C)c2nc3c(C)cccc3cc12,0% (inactive)
6,COc1ccc(-c2nnc(SCCC(=O)O)n2-c2ccccc2)cc1,0% (inactive)
7,COc1cccc(C2C(C(=O)c3ccc(C)o3)=C(O)C(=O)N2CCCN(C)C)c1 (stereo not given),0% (inactive)
8,CC1=NC(Nc2nc(C)c3ccccc3n2)=NC(C)(C)C1,0% (inactive)
9,O=C(CCNS(=O)(=O)c1ccc(Cl)cc1)NCc1ccccn1,0% (inactive)
10,CCOC(=O)C1CCN(C(c2cc3cc(C)cc(C)c3[nH]c2=O)c2nnnn2C2CCCCC2)CC1 (stereo not given),0% (inactive)
11,CCCC1CCC(C(=O)Nn2c(C)nc3ccccc3c2=O)CC1 (stereo not given),8% (inactive)
12,CC1(C)C(c2ccccc2)=NC(c2ccccc2)N1O (stereo not given),3% (inactive)
13,Nc1nc(C(=O)N2CCOCC2)nn1S(=O)(=O)c1ccc(Cl)cc1,0% (inactive)
14,COC(=O)Cn1c(CN2CCN(c3ccccc3F)CC2)nc2c1c(=O)n(C)c(=O)n2C,0% (inactive)
15,CCOc1ccc2nc(Nc3nc4c(c(=O)[nH]3)CCC4)nc(C)c2c1,0% (inactive)
16,COC(=O)c1ccccc1NC(=O)C1CC=CCC1C(=O)O (stereo not given),0% (inactive)
17,O=C(C1CCCCC1)N1CCC(c2nc3c(nnn3Cc3c(F)cccc3Cl)c(=O)[nH]2)CC1,0% (inactive)
18,Nc1nnc(SCC(=O)N2CCN(c3ccccc3)CC2)n1-c1ccccc1,7% (inactive)
19,Cc1ncc([N+](=O)[O-])n1CC(O)CCl (stereo not given),0% (inactive)
20,CCn1cc(C(C)NC(=O)COc2ccc(Cl)cc2C)c(C)n1 (stereo not given),0% (inactive)
